Data published in PubChem BioAssay (EPA / NIEHS).
The source made the active and inactive calls. How the source made its calls: active means hit-call score of the fitted dose curve at least 0.9, where 1 is the maximum; inactive means score below 0.9.

Key:
Settings in all cases: mRNA level, 48 h; actives raise or lower the signal
[1] = read-out: ABC Transporter (ABCC3), ABCC3 (gene 8714); test: LTEA_HepaRG_ABCC3: Life Technologies and Expression Analysis (LTEA) Assay for ABC Transporter (ABCC3) using HepaRG (AID 2283462)
How it was run: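 Human HepaRG, 48 h dosing, 8-pt half-log series from 100 uM, 0.5% DMSO vehicle, duplicates. ABCC3 mRNA by TaqMan qRT-PCR, housekeeping-normalized; bidirectional curve fit vs DMSO.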

[2] = read-out: ABC Transporter (ABCB11), ABCB11 (gene 8647); test: LTEA_HepaRG_ABCB11: Life Technologies and Expression Analysis (LTEA) Assay for ABC Transporter (ABCB11) using HepaRG (AID 2283463)
How it was run: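 Differentiated human HepaRG cells were exposed for 48 h in serum-free induction medium to eight half-log concentrations up to 100 uM in 0.5% DMSO. ABCB11 mRNA was quantified by qRT-PCR, normalized to ACTB, GAPDH and POLR2A, and fitted bidirectionally versus DMSO.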

[3] = read-out: ABC Transporter (ABCC2), ABCC2 (gene 1244); test: LTEA_HepaRG_ABCC2: Life Technologies and Expression Analysis (LTEA) Assay for ABC Transporter (ABCC2) using HepaRG (AID 2283464)
How it was run: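 HepaRG, 48 h post-plating; serum-free induction medium; cpd 8-pt, 100 uM top, half-log, 0.5% DMSO, duplicate, 48 h. Readout: ABCC2 mRNA by qRT-PCR, norm. ACTB/GAPDH/POLR2A. Bidirectional fit vs DMSO baseline.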

[4] = read-out: Broad substrate specificity ATP-binding cassette transporter ABCG2 (Homo sapiens) (UniProt Q9UNQ0); test: LTEA_HepaRG_ABCG2: Life Technologies and Expression Analysis (LTEA) Assay for ABC Transporter (ABCG2) using HepaRG (AID 2283465)
How it was run: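 Differentiated HepaRG cells in serum-free induction medium were exposed for 48 h, in duplicate, to eight half-log concentrations up to 100 uM in 0.5% DMSO. ABCG2 mRNA was measured by TaqMan qRT-PCR, normalized to ACTB, GAPDH and POLR2A, and fitted bidirectionally versus DMSO.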

[5] = read-out: ATP-citrate lyase (ACLY), ACLY (gene 47); test: LTEA_HepaRG_ACLY: Life Technologies and Expression Analysis (LTEA) Assay for ATP-citrate lyase (ACLY) using HepaRG (AID 2283466)
How it was run: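 Differentiated human HepaRG cells in serum-free induction medium exposed 48 h, in duplicate, to eight half-log concentrations from 100 uM top in 0.5% DMSO; ACLY mRNA measured by qRT-PCR, normalized to ACTB, GAPDH, POLR2A, fitted bidirectionally versus DMSO.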

[6] = read-out: Peroxisomal acyl-coenzyme A oxidase 1 (ACOX1) gene, ACOX1 (gene 51); test: LTEA_HepaRG_ACOX1: Life Technologies and Expression Analysis (LTEA) Assay for Peroxisomal acyl-coenzyme A oxidase 1 (ACOX1) gene using HepaRG (AID 2283467)
How it was run: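 Differentiated human HepaRG cells were exposed in duplicate for 48 h in serum-free induction medium to eight half-log concentrations up to 100 uM in 0.5% DMSO. ACOX1 mRNA was then quantified by TaqMan qRT-PCR, normalized to ACTB, GAPDH and POLR2A.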

[7] = read-out: Alkaline Phosphatase, Placental (ALPP) gene, ALPP (gene 250); test: LTEA_HepaRG_ALPP: Life Technologies and Expression Analysis (LTEA) Assay for Alkaline Phosphatase, Placental (ALPP) gene using HepaRG (AID 2283468)
How it was run: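 HepaRG, 48 h plating then 48 h dosing, serum-free induction medium, 0.5% DMSO. 8 conc, half-log, max 100 uM, duplicates. Endpoint: ALPP transcript by qRT-PCR, housekeeping-normalized; gain or loss fitted vs DMSO.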

[8] = read-out: Bcl-2 (BAD) gene, BAD (gene 572); test: LTEA_HepaRG_BAD: Life Technologies and Expression Analysis (LTEA) Assay for Bcl-2 (BAD) gene using HepaRG (AID 2283469)
How it was run: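 Differentiated human HepaRG cells in serum-free induction medium were exposed in duplicate for 48 h to eight concentrations (top 100 uM, half-log steps, 0.5% DMSO). BAD mRNA was quantified by qRT-PCR normalised to ACTB, GAPDH and POLR2A, with bidirectional fitting versus DMSO.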

[9] = read-out: Bcl-2 (BAX) gene, BAX (gene 581); test: LTEA_HepaRG_BAX: Life Technologies and Expression Analysis (LTEA) Assay for Bcl-2 (BAX) gene using HepaRG (AID 2283470)
How it was run: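 Concentration-response endpoint fitted in both directions relative to 0.5% DMSO vehicle. Human HepaRG cultures receive test chemicals for 48 h at up to 100 uM; BAX mRNA is quantified by qRT-PCR against housekeeping genes.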

[10] = read-out: adenosine kinase (ADK) gene, ADK (gene 132); test: LTEA_HepaRG_ADK: Life Technologies and Expression Analysis (LTEA) Assay for adenosine kinase (ADK) gene using HepaRG (AID 2283471)
How it was run: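 HepaRG (human liver), 48 h chemical exposure, 8-pt half-log series, top 100 uM, 0.5% DMSO vehicle. Readout: ADK mRNA by qRT-PCR vs housekeeping genes; bidirectional curve fit relative to DMSO baseline.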

Measured: outcome

Broad substrate specificity ATP-binding cassette transporter ABCG2 (Homo sapiens), sequence (Q9UNQ0 whole entry, looked up): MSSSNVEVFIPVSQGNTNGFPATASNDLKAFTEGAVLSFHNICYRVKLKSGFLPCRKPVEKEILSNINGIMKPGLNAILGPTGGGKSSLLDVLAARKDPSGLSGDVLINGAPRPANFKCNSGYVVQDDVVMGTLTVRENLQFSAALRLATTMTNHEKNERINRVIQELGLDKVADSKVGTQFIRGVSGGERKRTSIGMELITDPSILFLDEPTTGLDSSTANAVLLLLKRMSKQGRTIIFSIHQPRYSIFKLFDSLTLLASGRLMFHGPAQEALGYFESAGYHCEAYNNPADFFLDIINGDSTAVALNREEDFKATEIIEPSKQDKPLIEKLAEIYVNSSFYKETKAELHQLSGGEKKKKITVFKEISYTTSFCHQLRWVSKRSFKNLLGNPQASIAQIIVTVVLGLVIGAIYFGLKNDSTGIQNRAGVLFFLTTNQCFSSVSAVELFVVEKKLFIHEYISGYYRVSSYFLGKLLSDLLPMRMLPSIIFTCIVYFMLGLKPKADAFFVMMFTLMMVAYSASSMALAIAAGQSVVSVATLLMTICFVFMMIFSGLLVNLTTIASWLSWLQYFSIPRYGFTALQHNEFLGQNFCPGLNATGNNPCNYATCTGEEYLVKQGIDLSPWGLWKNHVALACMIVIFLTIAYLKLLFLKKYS

O=C(O)c1ccc([N+](=O)[O-])cc1
inactive: all assays above
